# KB-3-1 cytotox – qHTS assay for MDR1-selective chemotherapeutics: Primary screen using the parental adenocarcinoma cell KB-3-1; 400,000 compounds, 1.4% hits; AID 1347075, 2019; Potency, µM (titrated, usually from 46.1 µM), actives largely listed as cytotoxic; KB-3-1 viability, CellTiter-Glo ATP luminescence, 72 h; further: nearly all actives have a fitted effect of over 60% in size
#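 Parental KB-3-1 adenocarcinoma cells in phenol-red-free DMEM with 10% FBS were pin-treated with compounds at several concentrations, incubated 72 h at 37 °C, and viability read by CellTiter-Glo luminescence; concentration-effect curves were fitted after normalization.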
# HT1080 IDH1KD tx – qHTS for induction of synthetic lethality in tumor cells producing 2HG: qHTS for the HT-1080-IDH1KD cell line | Potency, µM (doses to about 46.1 µM), inactives show at the highest dose activity, negative = toxicity, most hits filed as cytotoxic | HT-1080 IDH1 knockdown viability, ATP luminescence, 48 h | 360,000 compounds, 2% hits;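 further: 0% = DMSO wells and -100% = cell-free medium wells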
#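 IDH1KD HT-1080 cells, 750/well, RPMI + 5% FBS; compound pinned after 2 h settling; 48 h, 37 °C; CellTiter-Glo luminescence; % activity normalised to DMSO and no-cell wells; curves fitted, classed by r2 and efficacy.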
# HT1080NT lethal – qHTS for induction of synthetic lethality in tumor cells producing 2HG: qHTS for the HT-1080-NT fibrosarcoma cell line | HT-1080-NT fibrosarcoma viability, CellTiter-Glo ATP luminescence, 48 h | AID 686970, 2013 | Potency, µM (highest dose often 46.1 µM), for inactives: top-dose activity, negative = less viability, usual class: cytotoxic | 360,000 compounds, 1.6% hits;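 further: NT is the 2HG producing partner of a matched IDH1 knockdown line; 0% = DMSO-treated cells and -100% = media-only wells without cells; nearly all actives have a fitted effect of over 55% in size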
#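 Toxicity toward the 2HG-producing NT line was scored as %Activity, normalised to DMSO and no-cell wells, from CellTiter-Glo luminescence after 48 hours' treatment.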
# TDP1 cell CPT – qHTS for Inhibitors of human tyrosyl-DNA phosphodiesterase 1 (TDP1): qHTS in cells in presence of CPT. chicken DT40 Tdp1-/-;hTDP1 cells + 20 nM CPT, ATP luminescence, 48 h. Potency, µM (top dose mostly 46.2 µM), for inactives: top-dose activity change, negative = growth inhibition, usual class: inhibitors. 420,000 compounds, 12% hits; further: nearly all actives have a fitted effect of over 55% in size
#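 Cell growth measured by CellTiter-Glo luminescence after a minimum 48 h, 37 C compound exposure with 20 nM CPT in Tdp1-knockout DT40 cells stably expressing hTDP1, seeded 400/well; qHTS titration format.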
# KB-V1 MDR tox – qHTS assay for MDR1-selective chemotherapeutics: Primary screen using the drug-selected MDR subline cells KB-V1 | 400,000 compounds, 3.4% hits | KB-V1 MDR cells viability, CellTiter-Glo, 72 h | AID 1347076, 2019 | Potency, µM (titrated, usually from 46.1 µM), usual class: cytotoxic; further: nearly all actives have a fitted effect of over 60% in size
#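 Potencies derive from concentration-effect curves fitted to normalized luminescence (CellTiter-Glo) of KB-V1 cells treated for 72 h at 37 degrees C in phenol-red-free DMEM containing 10% FBS.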
# DT40 TDP1 no CPT – qHTS for Inhibitors of human tyrosyl-DNA phosphodiesterase 1 (TDP1): qHTS in cells in absence of CPT. DT40 Tdp1-/- hTDP1 cells, no CPT, ATP luminescence, 48 h. Potency, µM (series often up to 46.2 µM), for inactives: at the highest dose activity change, negative = growth inhibition, actives largely listed as inhibitors. 420,000 compounds, 15% hits; further: nearly all actives have a fitted effect of over 55% in size
#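 Readout: luminescence from CellTiter-Glo after 30 min in the dark at RT. Cells: DT40 Tdp1-/- with stable hTDP1, 400/well. Exposure: compounds alone, ≥48 hr, 37 °C.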
# Numbers without * were called inactive; i = inactive; ? = inconclusive; . = not tested or not shown. Shown are actives, neighbours in structure and some others; about 19% of the full set was active somewhere. The call rests on the fitted dose curve; in most records, active means well fitted curve in the direction sought with a large enough effect; inconclusive means small, poorly fitted or top-dose-only effect, or another doubt; inactive means no such curve, though single readings can be large; an effect the other way counts as inactive or inconclusive. Unless noted, on the % scale 0 is the no-effect control and ±100 the full control effect; potency means the concentration at half of the fitted maximal effect.
SMILES,KB-3-1 cytotox,HT1080 IDH1KD tx,HT1080NT lethal,TDP1 cell CPT,KB-V1 MDR tox,DT40 TDP1 no CPT
CCCN(C(=O)c1cn(CC(C)C)c(=O)c2cc(OC)c(OC)cc12)c1cccc(C)c1,i,.,.,13µM*,i,15µM*
Cc1ccc(NC(=O)CSc2ccc(-c3ccco3)nn2)c(C)c1,i,4%,-2%,?,?,?
CN(C)S(=O)(=O)c1ccc(Cl)c(C(=O)Nc2nc3ccccc3[nH]2)c1,i,-5%,0%,-24%,i,-23%
O=C1CCCc2cc3c(cc21)CCCC3,i,14%,18%,-18%,i,-24%
CC(C)CN1CCc2nc(N3CCN(c4ncccn4)CC3)ncc2C1,i,.,.,?,i,-25%
COc1ccc(CN2CCN(C(=O)c3cccs3)CC2)cc1,i,-1%,-4%,-7%,21µM*,-19%
CCOC(=O)N1CCN(CC(=O)Nc2sccc2C#N)CC1,?,4%,-6%,21µM*,i,15µM*
COc1cccc(-c2ccc3ncnc(NCCNC(C)=O)c3c2)c1,.,.,.,15µM*,.,?
O=C(Cn1cnc2c(cnn2-c2ccc(F)cc2)c1=O)OCc1ccccc1,i,11%,16%,2%,i,-12%
COc1ccc(-n2c(C)cc(C3=NNC(=NC4CC4)SC3)c2C)cc1,?,21µM*,23µM*,?,?,23µM*
Cn1nnnc1SCC(=O)N1c2ccccc2Sc2ccc(Cl)cc21,i,0%,-5%,?,i,21µM*
Cc1nc2ccc(N=NC3=C(O)CC(C)(C)CC3=O)cc2s1,i,9%,-2%,-7%,i,?
Oc1c(N=NC(=S)Nc2ccccc2F)c2ccccc2n1Cc1ccccc1,?,-5%,-1%,7.3µM*,i,5.8µM*
Cc1cc(C)n2c(Nc3ccc4c(c3)OCCO4)c(-c3ccccc3)nc2n1,i,5%,4%,?,i,?
CCOC(=O)C1=CCN(S(=O)(=O)c2ccc(F)cc2)C1c1ccc(Cl)c(Cl)c1 (stereo unspecified),i,?,?,?,?,?
COc1cc(-c2nnc(CSc3nnc(Nc4ccc(C(C)C)cc4)s3)o2)cc(OC)c1OC,i,16µM*,?,5.8µM*,21µM*,5.8µM*
CCN(CC)c1ccc(NC(=O)CN2CCN(S(=O)(=O)c3ccc(C(C)C)cc3)CC2)cc1,i,.,.,?,i,?
CC(C)C(=O)c1cc2c(cc1NC(=O)c1ccccc1F)OCCO2,i,.,.,?,i,?
CCOC(=O)C1(C)CCCCN1C(=O)c1ccoc1 (stereo unspecified),i,13%,13%,-12%,i,-3%
CCOC(=O)c1c(Oc2ccc(C(=O)OC)cc2)nnc(-c2ccccc2)c1-c1ccccc1,i,.,.,16µM*,i,23µM*
CCOC(=O)C1=C(C)N[C@@]2(O)c3ccccc3C(=O)[C@@]12O,i,1%,9%,-7%,i,-1%
Cc1ccc(C)n1-c1ccc(C(=O)NCC2CCCO2)cc1 (stereo unspecified),i,-12%,-4%,13µM*,i,13µM*
COc1ccc(NC(=O)Nc2nnc(N(CC(C)C)CC(C)C)s2)c(OC)c1,?,.,.,?,?,18µM*
Cc1nc(-c2cccc(NC(=O)C3CCCCC3)c2)cs1,i,-6%,-1%,?,i,-24%
COc1ccc(-c2cc(=O)oc3cc(OCC(=O)NCCCn4ccnc4)ccc23)cc1,i,-2%,0%,21µM*,?,?
SMILES,KB-3-1 cytotox,HT1080 IDH1KD tx,HT1080NT lethal,TDP1 cell CPT,KB-V1 MDR tox,DT40 TDP1 no CPT
Cc1cc(SCC(=O)c2cccs2)n2nc(C)c(-c3ccc(Cl)cc3)c2n1,i,-12%,-17%,16µM*,?,?
COc1cc(C(=O)OCC(=O)c2c(N)n(C)c(=O)n(C)c2=O)ccc1OCCC(C)C,i,10%,19%,-11%,i,-2%
CCN(C(=O)c1cc(S(=O)(=O)N2CCc3ccccc32)cn1C)c1ccccc1,i,9%,10%,?,i,?
CC1CCN(CCOc2ccc(C(=O)c3ccccc3)cc2)CC1,i,-11%,-10%,16µM*,i,?
COc1ccc(Cl)cc1NC(=O)CN(C)C1CCCCC1,i,-8%,-12%,?,?,?
COc1ccc(NC(=O)N2CCC(n3c(C)nc4cccnc43)CC2)cc1OC,i,.,.,-8%,i,25%
CCCCCCCN1CCN=C1N(C)C,i,5%,2%,?,?,16µM*
Fc1ccccc1Nc1ncnc2c1nc1n2CCCCC1,i,.,.,?,?,?
COc1ccc(OC)c(/C=C/c2c3ccccc3cc[n+]2C)c1,?,.,.,2.2µM*,i,1.4µM*
COc1ccc(C)cc1NC(=O)Cn1c(=O)oc2cc(S(=O)(=O)N3CCCCC3)ccc21,i,.,.,?,i,15µM*
Cc1cccc2sc(N(Cc3cccnc3)C(=O)Cc3ccccc3)nc12,.,.,.,-23%,.,-26%
CCCCCOC(=O)Cc1c(O)c2ccccc2n(C)c1=O,i,7%,-4%,16µM*,i,16µM*
CCOC(=O)N1CCN(C(=O)C(NC(=O)c2ccc(C(C)(C)C)cc2)C(C)C)CC1 (stereo unspecified),i,-8%,-3%,8.2µM*,i,2.3µM*
